13 compounds from PubChem BioAssay (NCATS) can be followed below.

Structures are written as SMILES. Results filed as inconclusive are left out. Calls of active or inactive are those of the source. Unless noted, calls come from the whole dose curve; as a rule, active = well fitted curve in the direction sought with a large enough effect; inconclusive = small, poorly fitted or top-dose-only effect, or another doubt; inactive = no such curve, though single readings can be large; an effect the other way counts as inactive or inconclusive.

Assay [1] deals with Cytochrome P450 3A4 (Homo sapiens) (UniProt P08684). Nature of the assay: qHTS Assay for Inhibitors and Substrates of Cytochrome P450 3A4 (AID 884). For activity change, negative = inhibition: % is set by controls: 0 for no effect and ±100 for the full control effect. Note: nearly all actives have a fitted effect of over 50% in size. Note: potency is the fitted concentration of half-maximal effect. The gist of the method:
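Luminescent readout of luciferin produced by CYP3A4 (20 nM) dealkylation of Luciferin-PPXE, 25 uM (its KM). NADPH-driven reaction ran 60 min at RT after 10 min compound preincubation; data scaled to 57 uM ketoconazole as 100% inhibition.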

Assay [2] has the same target. The assay can be described thus: qHTS Assay for Activators of Cytochrome P450 3A4 (AID 885). Note: nearly all actives have a fitted effect of over 65% in size. The gist of the method:
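Luminescent readout of luciferin formed from 25 uM Luciferin-PPXE (KM level) by 20 nM CYP3A4 in 200 mM KPO4, with 60 min NADPH-driven reaction at room temperature after 10 min compound exposure. Ketoconazole (57 uM) defined 100% inhibition.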
A general note: qHTS replaces the single test concentration by a dilution series.

Assay [3] can be described thus: Confirmation and Secondary Assay for Modulators of Hemoglobin Beta Chain Splicing at IVS2 654 locus (AID 910).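 Note: HeLa cells stably carrying EGFP split by mutant beta-globin IVS2-654 intron; per-well total GFP intensity by laser scanning cytometry after 2-day treatment; % of control where 0% means no effect.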 An outline of the steps: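 Readout: per-well total peak green fluorescence (488 nm ex, 500–520 nm em) from objects 5–250 µm, reflecting correct splicing of an EGFP-654 reporter. Compounds were applied for 2 days at 37 °C to overnight-plated HeLa EGFP-654 cells; controls were DMSO and 500 nM IVS2-654 PNA.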

Assay [4] can be described thus: Confirmation and Secondary Assay for Modulators of Hemoglobin Beta Chain Splicing at IVS2 705 locus (AID 930).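 Note: HeLa cells stably expressing the EGFP-705 splicing reporter; GFP fluorescence per well restored by corrected splicing of the IVS2-705 intron in EGFP; % of control where 0% means no effect.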 The gist of the method:
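Assay measures total GFP intensity per well in HeLa EGFP-705 cells after 2 days with compound; mis-splicing normally truncates EGFP, so fluorescence indicates corrected splicing.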

Assay [5] is described as follows: qHTS Assay for Lipid Storage Modulators (AID 1519; calls by dose curve; for activity change, negative = inhibition: % is set by controls: 0 for no effect and ±100 for the full control effect). To be noted: Drosophila S3 cells, BODIPY lipid droplet/cell ratio, laser cytometry, cells loaded with oleic acid; for activity change, negative = inhibition: at 57.5 µM (top of the series). The gist of the method: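 Cells seeded at 5,000 per well were treated with compounds over a concentration series and loaded with oleic acid (400 uM, as added). Lipid droplet fluorescence (488 nm excitation, 500-530 nm channel) was read by laser-scanning cytometry and normalized to 20 uM Triacsin C.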

Assay [6] has as its target DNA dC->dU-editing enzyme APOBEC-3G (Homo sapiens) (UniProt Q9HC16). The assay can be described thus: qHTS for inhibitors of Vif-A3G interactions: Validation (AID 588379). Note: 0% is about no effect. An outline of the steps:
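Yellow fluorescence (Ex 488, Em 500-530) of Vif-coexpressing HeLa A3G-eYFP cells, scanned by Acumen cytometer, reports blocked A3G degradation. Cells plated at 700/well overnight at 37 deg C before compound addition, then a further overnight compound incubation at 37 deg C.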

The target of assay [7] is Ubiquitin carboxyl-terminal hydrolase 1 (Homo sapiens) (UniProt O94782). Nature of the assay: Inhibitors of USP1/UAF1: Pilot qHTS (AID 504865).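 Note: rhodamine fluorescence freed from ubiquitin-rhodamine substrate followed over time; top concentration of the series differs between compounds; % is set by controls: 0 for no effect and ±100 for the full control effect; nearly all actives have a fitted effect of over 35% in size.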 The gist of the method:
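USP1/UAF1 complex at 1 nM preincubated 15 min at room temperature with compound, then Ub-Rho substrate added at 150 nM final. Fluorescence (480/540 nm) read kinetically in 50 mM HEPES pH 7.8, 0.5 mM EDTA, 1 mM TCEP, 0.1 mg/ml BSA, 0.01% Tween-20.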

Assay [8] has as its target Luciferin 4-monooxygenase (Photinus pyralis) (UniProt P08659). The assay can be described thus: Biochemical firefly luciferase enzyme assay for NPC (AID 624030).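 Note: purified P. pyralis luciferase at 10 nM with luciferin and ATP substrate; 0% = DMSO and -100% = full luciferase inhibition by PTC124 control; nearly all actives have a fitted effect of over 70% in size.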 The gist of the method:
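Direct inhibition of firefly luciferase enzyme (10 nM final, 50 mM Tris Acetate) assessed by luminescence within 5 minutes. Percent activity scaled between DMSO and PTC124 positive control, with concentration-effect curves classified by fit quality and response.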

[9] abbreviates: measured here: cell count channel max response.
Setting [10] is: measured here: lipid channel max response.

Ubiquitin carboxyl-terminal hydrolase 1 (Homo sapiens), sequence (O94782 whole entry, looked up): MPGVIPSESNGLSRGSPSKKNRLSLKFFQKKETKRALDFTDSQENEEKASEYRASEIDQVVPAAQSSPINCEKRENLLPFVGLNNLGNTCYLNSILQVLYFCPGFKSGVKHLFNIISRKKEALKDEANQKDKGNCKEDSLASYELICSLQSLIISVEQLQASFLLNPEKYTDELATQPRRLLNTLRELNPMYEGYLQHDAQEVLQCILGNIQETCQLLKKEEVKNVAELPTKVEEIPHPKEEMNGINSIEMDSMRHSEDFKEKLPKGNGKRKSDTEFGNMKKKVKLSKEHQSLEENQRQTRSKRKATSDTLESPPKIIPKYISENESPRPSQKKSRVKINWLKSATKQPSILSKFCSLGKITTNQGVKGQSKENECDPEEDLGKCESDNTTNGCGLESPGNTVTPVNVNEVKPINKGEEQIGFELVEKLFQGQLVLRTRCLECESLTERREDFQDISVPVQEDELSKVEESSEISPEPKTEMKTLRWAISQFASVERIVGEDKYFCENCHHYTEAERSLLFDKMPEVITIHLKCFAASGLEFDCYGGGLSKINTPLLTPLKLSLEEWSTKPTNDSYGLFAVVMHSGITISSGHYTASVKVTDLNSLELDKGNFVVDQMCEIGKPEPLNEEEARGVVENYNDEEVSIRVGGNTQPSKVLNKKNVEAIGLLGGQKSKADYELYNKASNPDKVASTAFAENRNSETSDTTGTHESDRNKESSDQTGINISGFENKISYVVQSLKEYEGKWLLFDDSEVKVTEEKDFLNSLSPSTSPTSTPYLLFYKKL
Cytochrome P450 3A4 (Homo sapiens), sequence (P08684 whole entry, looked up): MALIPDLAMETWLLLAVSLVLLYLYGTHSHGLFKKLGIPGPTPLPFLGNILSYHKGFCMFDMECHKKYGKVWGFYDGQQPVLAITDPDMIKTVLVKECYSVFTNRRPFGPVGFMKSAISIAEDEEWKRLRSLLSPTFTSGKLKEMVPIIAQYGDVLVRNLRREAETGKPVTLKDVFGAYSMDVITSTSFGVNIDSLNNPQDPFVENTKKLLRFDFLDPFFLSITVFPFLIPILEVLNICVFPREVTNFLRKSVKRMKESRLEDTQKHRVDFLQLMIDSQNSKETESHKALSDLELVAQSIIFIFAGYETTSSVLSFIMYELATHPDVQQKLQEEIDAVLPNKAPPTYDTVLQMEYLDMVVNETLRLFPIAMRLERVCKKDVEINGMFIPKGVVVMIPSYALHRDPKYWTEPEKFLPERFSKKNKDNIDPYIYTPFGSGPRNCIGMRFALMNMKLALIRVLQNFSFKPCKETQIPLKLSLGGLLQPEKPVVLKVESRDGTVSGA
DNA dC->dU-editing enzyme APOBEC-3G (Homo sapiens), sequence (Q9HC16 whole entry, looked up): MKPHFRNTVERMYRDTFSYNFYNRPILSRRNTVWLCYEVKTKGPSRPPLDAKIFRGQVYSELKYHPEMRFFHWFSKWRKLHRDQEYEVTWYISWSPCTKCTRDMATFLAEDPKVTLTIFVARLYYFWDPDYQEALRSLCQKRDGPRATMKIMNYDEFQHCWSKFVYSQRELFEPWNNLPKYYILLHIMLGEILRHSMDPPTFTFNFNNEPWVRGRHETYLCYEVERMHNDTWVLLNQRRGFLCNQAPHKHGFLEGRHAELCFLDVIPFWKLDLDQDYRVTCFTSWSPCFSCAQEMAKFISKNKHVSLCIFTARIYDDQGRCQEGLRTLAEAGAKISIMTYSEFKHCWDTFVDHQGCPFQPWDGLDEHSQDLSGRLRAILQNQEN
Luciferin 4-monooxygenase (Photinus pyralis), sequence (P08659 whole entry, looked up): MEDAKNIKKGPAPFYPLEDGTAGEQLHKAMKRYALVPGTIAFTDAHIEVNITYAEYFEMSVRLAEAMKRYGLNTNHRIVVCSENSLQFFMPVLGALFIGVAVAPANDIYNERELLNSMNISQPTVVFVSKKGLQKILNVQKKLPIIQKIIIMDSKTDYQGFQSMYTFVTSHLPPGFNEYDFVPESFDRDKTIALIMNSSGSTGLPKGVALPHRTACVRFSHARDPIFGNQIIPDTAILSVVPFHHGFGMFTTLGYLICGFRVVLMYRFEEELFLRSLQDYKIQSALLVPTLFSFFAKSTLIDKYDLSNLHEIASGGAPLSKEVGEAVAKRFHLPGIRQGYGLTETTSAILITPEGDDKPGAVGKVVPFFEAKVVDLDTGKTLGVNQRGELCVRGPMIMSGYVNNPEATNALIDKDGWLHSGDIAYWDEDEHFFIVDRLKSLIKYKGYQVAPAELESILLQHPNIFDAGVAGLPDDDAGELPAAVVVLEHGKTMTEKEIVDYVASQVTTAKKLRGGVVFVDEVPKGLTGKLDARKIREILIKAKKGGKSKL

For `C=C1CCC(OC(C)=O)/C(C)=C/CC2[C@H]1CC2(C)C` (stereo not given in full), the Potency in assay [1] was 31.6 µM (active). The Potency entry in assay [2], in assay [3] and in assay [4] was “inactive” in each case. Further, the activity change, negative = inhibition in assay [5] was 1.96% (inactive). In addition, the max response worked out at 2.53% in assay [5] (setting [9]) and 5.33% in assay [5] (setting [10]).
`N=c1ccn2c(n1)O[C@@H]1[C@H](O)[C@H](CO)O[C@@H]12`: the Potency result in assay [1] is “inactive”. Further, the activity change, negative = inhibition in assay [5] was -7.95% (inactive). Also, the max response in assay [5] (setting [9]) is 4.02%; in assay [5] (setting [10]), -4.27%. Besides, the result in assay [6] was inactive.
In the case of `Cc1onc(-c2ccccc2Cl)c1C(=O)NC1C(=O)N2C1SC(C)(C)C2C(=O)O` (stereo not given), the Potency entry in assay [3], in assay [4] and in assay [7] was “inactive” each time. Besides, the activity change, negative = inhibition in assay [5] is 9.93% (inactive). In addition, the max response in assay [5] (setting [9]) is 11.3%; in assay [5] (setting [10]), 24.6%.
For `CO/N=C(\C(=O)NC1C(=O)N2C(C(=O)OCOC(=O)C(C)(C)C)=C(/C=C\c3scnc3C)CSC12)c1csc(N)n1` (stereo not given), the Potency entry in assay [3], in assay [4] and in assay [8] was “inactive” throughout. In addition, the activity change, negative = inhibition in assay [5] was 12.3% (inactive). For the same compound, the values for the max response in assay [5] (setting [9]) and in assay [5] (setting [10]) were -4.33% and 11.5%, respectively.
Regarding `C[C@@]12CCC3c4ccc(O)cc4CCC3C1CCC2O` (stereo not given in full), the Potency entry in assay [4] and in assay [7] was “inactive” in each case. Besides, the activity change, negative = inhibition in assay [5] is -2.04% (inactive). In addition, the max response in assay [5] (setting [9]) is -0.621%; in assay [5] (setting [10]), -0.569%.
For the compound `CC(C)(C)NC[C@@H](O)COc1nsnc1N1CCOCC1`, the Potency entry in assay [4] and in assay [7] was “inactive” each time. In addition, the activity change, negative = inhibition in assay [5] is 13.4% (inactive). The max response in assay [5] (setting [9]) worked out at 16.2%; in assay [5] (setting [10]) it was 36.5%.
Take `CC1=C(C(=O)O)N2C(=O)C(NC(=O)C(N)c3ccc(O)cc3)C2SC1` (stereo not given): the Potency result in assay [3], in assay [4] and in assay [7] was “inactive” each time. Besides, the activity change, negative = inhibition in assay [5] is 7.51% (inactive). In addition, the max response was determined as 4.8% in assay [5] (setting [9]) and 14.9% in assay [5] (setting [10]).
Consider `O=c1oc2ccccc2cc1O`, for which the Potency entry in assay [4] and in assay [7] was “inactive” in each case. Further, in assay [5], the activity change, negative = inhibition is 6.16% (inactive). The figures for the max response in assay [5] (setting [9]) and in assay [5] (setting [10]) were 4.09% and 13.1%, respectively.
Consider `CC[C@@H]1OC(=O)[C@@H](C)[C@H](O[C@H]2C[C@@](C)(OC)[C@@H](O)[C@H](C)O2)C(C)[C@H](O[C@H]2O[C@@H](C)C[C@@H](N(C)C)[C@@H]2O)[C@@](C)(O)C[C@H](C)C(=O)[C@@H](C)[C@H](O)[C@@]1(C)O` (stereo not given in full), for which, in assay [1], the Potency is 15.8 µM (active). Besides, the Potency entry in assay [2] is “inactive”. Further, the activity change, negative = inhibition in assay [5] is 6.26% (inactive). The max response in assay [5] (setting [9]) is 3.51%; in assay [5] (setting [10]), 7.04%. In assay [6], the call was inactive.
Regarding `C=CCSCC=C`, the Potency entry in assay [4] and in assay [7] was “inactive” throughout. For the same compound, the activity change, negative = inhibition in assay [5] is 6.16% (inactive). For the same compound, the max response was -10.4% in assay [5] (setting [9]) and -1.96% in assay [5] (setting [10]).
Take `CCOC(=O)C(CCc1ccccc1)NC(C)C(=O)N1C(C(=O)O)CC2CCCC21` (stereo not given): the Potency result in assay [4] and in assay [7] was “inactive” in each case. Also, the activity change, negative = inhibition in assay [5] is 8.81% (inactive). Also, the max response turned out to be 13.5% in assay [5] (setting [9]) and 25.8% in assay [5] (setting [10]).
As for `CC(=O)OC1CC2C(C)(C)C(O)CC[C@@]2(C)C2CC[C@@]3(C)C(c4ccoc4)OC(=O)C4O[C@@]43[C@]12C` (stereo not given in full), the Potency in assay [1] is 2.51 µM (active). In addition, the Potency entry in assay [2], in assay [3] and in assay [4] was “inactive” in each case. Also, the activity change, negative = inhibition in assay [5] was -1.7% (inactive). In addition, the max response was -2.48% in assay [5] (setting [9]) and -4.24% in assay [5] (setting [10]).
With `COc1ccccc1-c1coc2cc(O)ccc2c1=O`, the Potency in assay [1] is 25.1 µM (active). Moreover, the Potency entry in assay [2], in assay [3] and in assay [4] was “inactive” each time. Moreover, in assay [5], the activity change, negative = inhibition was 5.08% (inactive). Moreover, the figures for the max response in assay [5] (setting [9]) and in assay [5] (setting [10]) were -6.55% and 10.3%, respectively.
